Active and inactive are the calls of the source.
What was measured:
[1] = small molecules captured by biotinylated probe aFSTL3 – biochemical, small-molecule microarray, fluorescence 635/667, stem cell growth factor project, primary screen (AID 1064); details: higher = more signal;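 further: measures binding of the biotinylated anti-FSTL3 antibody to printed compounds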
[2] = binders from COS7 lysate, DM2A8 probe, primary screen, torsin A project, cell lysate, small-molecule microarray, fluorescence 635/667 (AID 1065); details: higher = more signal, COS7 lysate expressing mutant human TOR1A
[3] = small molecules captured by biotinylated probe aFGF2 – biochemical, small-molecule microarray, fluorescence 635/667, stem cell growth factor project, primary screen (AID 1067); details: higher = more signal;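 further: measures binding of biotinylated aFGF2 protein to printed compounds on slides; z-score merges feature fluorescence and signal-to-noise across triplicate slides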
[4] = small molecules captured by biotinylated probe aFGF10 – biochemical, small-molecule microarray, fluorescence 635/667, stem cell growth factor project, primary screen (AID 1071); details: higher = more signal;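 further: score merges 667 nm spot intensity and signal to noise from triplicate slides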
[5] = biological target: Neurogenic locus notch homolog protein 2 (Homo sapiens) (UniProt Q04721); assay: small molecules binding Notch2 protein – biochemical, small-molecule microarray, 635 nm fluorescence, stem cell growth factors, primary screen (AID 1073); details: higher = more signal
Neurogenic locus notch homolog protein 2 (Homo sapiens), sequence (Q04721 whole entry, looked up, canonical isoform): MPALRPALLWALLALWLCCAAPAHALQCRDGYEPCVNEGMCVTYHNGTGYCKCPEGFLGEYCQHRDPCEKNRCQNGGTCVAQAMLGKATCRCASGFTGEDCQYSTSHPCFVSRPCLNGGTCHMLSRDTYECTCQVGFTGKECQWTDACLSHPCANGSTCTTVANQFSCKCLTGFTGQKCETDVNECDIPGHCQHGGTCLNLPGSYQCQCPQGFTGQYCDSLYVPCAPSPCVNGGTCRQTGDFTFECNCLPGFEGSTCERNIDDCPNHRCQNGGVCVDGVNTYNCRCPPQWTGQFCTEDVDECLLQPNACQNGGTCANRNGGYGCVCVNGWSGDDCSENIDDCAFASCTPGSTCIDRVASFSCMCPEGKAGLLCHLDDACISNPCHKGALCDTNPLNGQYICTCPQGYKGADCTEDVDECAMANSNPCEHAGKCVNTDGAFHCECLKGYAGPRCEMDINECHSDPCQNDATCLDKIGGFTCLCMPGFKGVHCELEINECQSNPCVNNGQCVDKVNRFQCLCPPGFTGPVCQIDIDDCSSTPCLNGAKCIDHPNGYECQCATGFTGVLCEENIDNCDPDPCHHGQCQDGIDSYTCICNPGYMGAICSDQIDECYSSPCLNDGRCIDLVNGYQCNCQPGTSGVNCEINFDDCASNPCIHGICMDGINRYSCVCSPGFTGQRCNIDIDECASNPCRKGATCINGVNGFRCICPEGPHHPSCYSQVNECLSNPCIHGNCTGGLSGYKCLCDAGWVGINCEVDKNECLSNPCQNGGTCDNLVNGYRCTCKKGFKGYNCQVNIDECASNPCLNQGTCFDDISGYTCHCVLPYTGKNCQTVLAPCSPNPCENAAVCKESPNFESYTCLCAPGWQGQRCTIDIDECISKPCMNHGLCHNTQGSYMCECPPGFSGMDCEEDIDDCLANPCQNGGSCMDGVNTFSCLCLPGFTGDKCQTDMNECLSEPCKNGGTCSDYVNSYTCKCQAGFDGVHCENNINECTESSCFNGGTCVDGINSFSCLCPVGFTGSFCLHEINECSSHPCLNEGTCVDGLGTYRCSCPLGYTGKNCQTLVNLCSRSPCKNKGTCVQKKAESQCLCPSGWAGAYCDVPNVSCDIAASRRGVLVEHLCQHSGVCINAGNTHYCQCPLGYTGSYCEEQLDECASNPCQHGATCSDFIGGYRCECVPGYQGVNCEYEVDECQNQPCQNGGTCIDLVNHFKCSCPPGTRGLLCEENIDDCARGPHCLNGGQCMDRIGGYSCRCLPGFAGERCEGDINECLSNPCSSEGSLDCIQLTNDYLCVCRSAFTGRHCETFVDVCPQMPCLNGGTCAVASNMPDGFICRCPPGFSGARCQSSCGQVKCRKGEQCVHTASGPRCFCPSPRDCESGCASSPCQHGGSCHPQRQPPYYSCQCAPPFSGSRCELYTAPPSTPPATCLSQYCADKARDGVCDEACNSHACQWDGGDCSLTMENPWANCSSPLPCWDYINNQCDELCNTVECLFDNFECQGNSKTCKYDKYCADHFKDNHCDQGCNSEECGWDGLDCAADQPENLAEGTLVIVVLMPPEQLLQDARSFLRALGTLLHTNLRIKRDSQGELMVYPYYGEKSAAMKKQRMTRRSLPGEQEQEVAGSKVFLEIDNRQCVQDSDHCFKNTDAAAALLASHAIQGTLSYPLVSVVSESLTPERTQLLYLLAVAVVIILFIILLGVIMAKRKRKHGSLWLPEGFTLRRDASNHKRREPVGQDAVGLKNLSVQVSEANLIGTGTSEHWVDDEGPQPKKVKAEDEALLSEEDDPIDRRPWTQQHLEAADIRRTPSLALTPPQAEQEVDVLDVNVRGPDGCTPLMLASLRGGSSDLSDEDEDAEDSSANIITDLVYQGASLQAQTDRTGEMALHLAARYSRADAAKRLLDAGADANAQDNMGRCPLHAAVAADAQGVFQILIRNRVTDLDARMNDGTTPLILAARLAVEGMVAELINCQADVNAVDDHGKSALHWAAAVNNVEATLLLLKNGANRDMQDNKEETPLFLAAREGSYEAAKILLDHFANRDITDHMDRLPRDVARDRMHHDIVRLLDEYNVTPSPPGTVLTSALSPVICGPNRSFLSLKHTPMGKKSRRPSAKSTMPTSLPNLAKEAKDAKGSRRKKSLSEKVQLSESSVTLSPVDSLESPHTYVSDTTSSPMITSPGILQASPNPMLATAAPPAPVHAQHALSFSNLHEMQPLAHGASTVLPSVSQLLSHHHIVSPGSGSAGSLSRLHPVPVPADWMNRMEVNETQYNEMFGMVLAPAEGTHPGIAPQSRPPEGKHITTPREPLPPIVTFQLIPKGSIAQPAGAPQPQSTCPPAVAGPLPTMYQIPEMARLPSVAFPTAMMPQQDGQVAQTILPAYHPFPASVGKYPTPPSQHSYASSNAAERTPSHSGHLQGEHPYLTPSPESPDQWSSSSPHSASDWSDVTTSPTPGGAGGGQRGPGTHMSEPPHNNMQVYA

[6] = biological target: Pro-neuregulin-1, membrane-bound isoform (Homo sapiens) (UniProt Q02297); assay: small molecules binding neuregulin-1 protein – biochemical, small-molecule microarray, fluorescence 635/667, psychiatric disease protein project, primary screen (AID 1075); details: NRG1 binding, 635 nm fluorescence, higher = more signal;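 further: score combines 667 nm spot fluorescence with signal to noise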
[7] = system: Neuregulin-1 EGF-like domain; assay: small molecules binding NRG1 EGF domain – biochemical, small-molecule microarray, 635 nm fluorescence, primary screen (AID 1081); details: higher = more signal;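 further: binding of the protein to compounds printed on small-molecule microarray slides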
[8] = FRG1 expression reporter modulators in myotubes – cell-based, C2C12 myotubes, firefly/Renilla luciferase, luminescence, FRG1 inhibition for FSHD, primary screen (AID 1084); details: FRG1 promoter luciferase, higher = more signal, called active from +8 up or from −8 down
[9] = small molecules captured by biotinylated probe aFST – biochemical, small-molecule microarray, fluorescence 635/667, stem cell growth factor project, primary screen (AID 1086); details: higher = more signal;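 further: score merges 667 nm fluorescence with signal-to-noise of each printed compound spot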
[10] = binders of probe aHhip on microarray, primary screen, stem cell growth factor project, biochemical, small-molecule microarray, fluorescence 635/667 (AID 1087); details: higher = more signal;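 further: score merges spot fluorescence at 667nm with spot signal to noise ratio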
[11] = system: PRMT1 (protein arginine N-methyltransferase 1); assay: small molecules binding arginine methyltransferase PRMT1 – biochemical, small-molecule microarray, 635 nm fluorescence, primary screen (AID 1088); details: higher = more signal;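 further: binding of Prmt1 protein to compounds spotted on small-molecule microarray slides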
[12] = growth effects on S. cerevisiae YJM789 – YJM789 clinical isolate, OD600, 24 h, basal, primary screen (AID 1089); details: higher = more signal, called active from +8 up or from −8 down;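 further: growth of clinical yeast isolate S. cerevisiae YJM 789 seeded 1000 cells per well; test concentration not given here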
[13] = S. pombe growth modifiers, basal conditions – strain 972, OD600, 24 h, no modulator, primary screen (AID 1090);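 further: basal condition with compound alone and no growth modifier present; test concentration not given here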; details: S. pombe 972 growth, higher = more signal, called active from +8 up or from −8 down
[14] = budding yeast growth modifiers under rapamycin – strain BY4716, OD600, 96 h, primary screen (AID 1091); further: test concentration not given here; details: S. cerevisiae BY4716 + rapamycin, higher = more signal, called active from +8 up or from −8 down
[15] = biological target: Torsin-1A-interacting protein 2 (Homo sapiens) (UniProt Q8NFQ8); assay: small molecules binding lysate-expressed LULL1 – cell lysate, human LULL1 lysate, 635/667 nm fluorescence, primary screen (AID 1092); details: small-molecule microarray, hLULL1 lysate binding, 635 nm fluorescence; higher = more signal;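 further: probe is lysate of COS7 cells overexpressing human LULL1; score merges per-feature 667 nm fluorescence with signal-to-noise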
[16] = optical density change of DRC41 E. coli – strain DRC41, OD650, 24 h, E. coli filamentation project, primary screen (AID 1093);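 further: MC1000 strain lacking acrAB efflux and sulA so SOS filamentation is blocked; test concentration not given here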; details: E. coli DRC41 growth, higher = more signal, called active from +8 up or from −8 down
[17] = probe aLefty2 binding to arrayed compounds – biochemical, biotinylated probe, 635/667 nm fluorescence, primary screen (AID 1094); details: small-molecule microarray, higher = more signal;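 further: score merges spot fluorescence near 667 nm with spot signal-to-noise ratio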
[18] = system: Noggin (protein binding on small-molecule microarray); assay: small molecules binding Noggin protein – biochemical, 635/667 nm fluorescence, primary screen (AID 1095); details: 635 nm fluorescence, higher = more signal;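 further: score merges 667 nm feature fluorescence with signal to noise over triplicate slides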
[19] = biological target: Neurogenic locus notch homolog protein 3 (Homo sapiens) (UniProt Q9UM47); assay: small molecules binding NOTCH3 protein – biochemical, 635/667 nm fluorescence, primary screen (AID 1096); details: small-molecule microarray, 635 nm fluorescence, higher = more signal
Neurogenic locus notch homolog protein 3 (Homo sapiens), sequence (Q9UM47 whole entry, looked up): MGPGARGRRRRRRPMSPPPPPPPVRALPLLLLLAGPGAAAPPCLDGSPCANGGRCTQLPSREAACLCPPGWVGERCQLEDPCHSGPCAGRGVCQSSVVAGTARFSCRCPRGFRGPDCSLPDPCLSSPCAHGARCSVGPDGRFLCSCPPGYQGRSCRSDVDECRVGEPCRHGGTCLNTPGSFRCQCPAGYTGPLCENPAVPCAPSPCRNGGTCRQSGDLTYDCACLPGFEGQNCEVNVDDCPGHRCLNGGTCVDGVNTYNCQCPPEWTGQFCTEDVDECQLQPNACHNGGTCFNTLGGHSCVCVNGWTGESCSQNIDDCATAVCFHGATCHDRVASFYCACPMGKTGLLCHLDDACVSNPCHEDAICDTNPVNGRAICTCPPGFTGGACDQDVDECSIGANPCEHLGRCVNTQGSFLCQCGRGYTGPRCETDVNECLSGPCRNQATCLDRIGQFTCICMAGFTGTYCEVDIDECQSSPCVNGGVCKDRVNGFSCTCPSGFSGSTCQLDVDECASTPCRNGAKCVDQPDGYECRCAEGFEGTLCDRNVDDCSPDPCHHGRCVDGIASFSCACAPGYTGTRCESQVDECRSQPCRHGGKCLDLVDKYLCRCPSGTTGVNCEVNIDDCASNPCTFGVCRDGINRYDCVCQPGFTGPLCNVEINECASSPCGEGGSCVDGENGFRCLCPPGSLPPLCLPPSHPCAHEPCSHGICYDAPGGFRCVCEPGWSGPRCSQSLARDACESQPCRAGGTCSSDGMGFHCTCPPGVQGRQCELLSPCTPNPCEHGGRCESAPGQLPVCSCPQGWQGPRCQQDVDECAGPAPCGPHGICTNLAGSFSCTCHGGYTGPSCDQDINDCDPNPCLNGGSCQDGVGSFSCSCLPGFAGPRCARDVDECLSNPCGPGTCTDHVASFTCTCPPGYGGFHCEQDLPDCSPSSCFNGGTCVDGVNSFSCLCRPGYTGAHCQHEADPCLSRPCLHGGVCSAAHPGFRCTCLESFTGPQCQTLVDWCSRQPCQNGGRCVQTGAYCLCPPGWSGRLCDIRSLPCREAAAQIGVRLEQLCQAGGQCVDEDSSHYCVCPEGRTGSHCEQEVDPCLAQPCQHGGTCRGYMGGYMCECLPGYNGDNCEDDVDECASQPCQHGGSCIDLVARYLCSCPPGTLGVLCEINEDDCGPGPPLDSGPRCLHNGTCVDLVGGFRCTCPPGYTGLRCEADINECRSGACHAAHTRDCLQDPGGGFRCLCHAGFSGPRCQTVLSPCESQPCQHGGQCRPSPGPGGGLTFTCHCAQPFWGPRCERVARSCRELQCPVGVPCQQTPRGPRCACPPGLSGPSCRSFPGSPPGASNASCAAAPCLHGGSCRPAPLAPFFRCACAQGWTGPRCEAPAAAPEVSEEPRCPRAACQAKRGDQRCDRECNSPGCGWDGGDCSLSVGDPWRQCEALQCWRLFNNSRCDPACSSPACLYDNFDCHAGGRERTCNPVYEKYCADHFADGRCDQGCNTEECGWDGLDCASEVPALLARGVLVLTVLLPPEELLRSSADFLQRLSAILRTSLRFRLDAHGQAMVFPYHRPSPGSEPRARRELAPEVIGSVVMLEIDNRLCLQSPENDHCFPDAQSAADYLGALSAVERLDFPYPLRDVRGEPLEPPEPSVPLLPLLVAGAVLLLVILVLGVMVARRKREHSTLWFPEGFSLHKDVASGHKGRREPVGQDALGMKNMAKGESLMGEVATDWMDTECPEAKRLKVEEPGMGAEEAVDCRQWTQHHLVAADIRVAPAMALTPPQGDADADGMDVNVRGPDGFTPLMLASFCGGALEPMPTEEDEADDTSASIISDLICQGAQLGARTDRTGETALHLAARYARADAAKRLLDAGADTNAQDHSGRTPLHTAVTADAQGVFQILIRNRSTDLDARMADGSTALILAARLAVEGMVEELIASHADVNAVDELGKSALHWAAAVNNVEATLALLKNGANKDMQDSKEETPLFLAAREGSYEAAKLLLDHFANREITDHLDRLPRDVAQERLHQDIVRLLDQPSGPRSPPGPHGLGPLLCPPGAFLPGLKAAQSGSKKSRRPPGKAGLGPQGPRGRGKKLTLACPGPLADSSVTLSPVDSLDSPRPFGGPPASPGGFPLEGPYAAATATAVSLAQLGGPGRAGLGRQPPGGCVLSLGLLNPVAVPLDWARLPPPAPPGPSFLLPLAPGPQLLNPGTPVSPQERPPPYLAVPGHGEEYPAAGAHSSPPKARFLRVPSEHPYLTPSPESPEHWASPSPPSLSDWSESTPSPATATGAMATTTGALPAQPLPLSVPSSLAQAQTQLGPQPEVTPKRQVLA

[20] = probe aEGFR binding to arrayed compounds – biochemical, biotinylated probe, 635/667 nm fluorescence, primary screen (AID 1097); details: small-molecule microarray, higher = more signal;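 further: probe is a biotinylated anti-EGFR antibody binding compounds printed on slides; score combines fluorescence near 667 nm and signal to noise of each spot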

| SMILES | composite z-score [1] | composite z-score [2] | composite z-score [3] | composite z-score [4] | composite z-score [5] | composite z-score [6] | composite z-score [7] | z-score [8] | composite z-score [9] | composite z-score [10] | composite z-score [11] | z-score [12] | z-score [13] | z-score [14] | composite z-score [15] | z-score [16] | composite z-score [17] | composite z-score [18] | composite z-score [19] | composite z-score [20] |
| --- | --- | --- | --- | --- | --- | --- | --- | --- | --- | --- | --- | --- | --- | --- | --- | --- | --- | --- | --- | --- |
| COc1ccc([Si](C)(C)[C@H]2[C@H](CC(=O)N(CCO)Cc3ccccc3)O[C@@]3(C(=O)N(Cc4cccc(N5C(=O)COc6ccccc65)c4)c4ccccc43)[C@@H]2C)cc1 | 1.54 | 0.347 | -0.106 | 0.585 | 0.703 | 1.11 | 1.27 | -1.84 (inactive) | -0.103 | 0.245 | 1.44 | 2.21 (inactive) | 0.272 (inactive) | 3.48 (inactive) | 2.13 | 2.09 (inactive) | -0.0846 | 0.97 | 0.496 | 0.0927 |
| CCN(CC)c1ccc(N2CC=CC34O[C@@H]5C=CCOC(=O)[C@@H]5[C@H]3C(=O)N(C(CO)C(C)C)[C@@H]4C2=O)cc1 (stereo not given in full) | 0.277 | -0.866 | -0.134 | -0.241 | -0.835 | -0.367 | -0.805 | 0.232 (inactive) | -0.609 | -0.134 | -0.755 | 1.01 (inactive) | -0.635 (inactive) | 1.07 (inactive) | -0.952 | 1.59 (inactive) | -0.138 | -0.544 | -1.02 | -0.253 |
| CCCNC(=O)[C@@]1(Sc2ccc(C)cc2)CC(=O)N(Cc2cc(C(F)(F)F)cc(C(F)(F)F)c2)[C@@H]1c1ccc(CO)cc1I | 0.71 | 0.273 | -0.0775 | -0.84 | -0.472 | 1.16 | 0.242 | -1.25 (inactive) | 0.267 | -0.0237 | 0.491 | -5.07 (inactive) | -5.46 (inactive) | -0.894 (inactive) | 1.03 | 3.43 (inactive) | 0.024 | -1.35 | -0.168 | -0.118 |
| COc1ccc([Si](C)(C)[C@@H]2[C@@H](CC(=O)N3CCC[C@H]3CO)O[C@]3(C(=O)N(Cc4ccc(I)cc4)c4ccccc43)[C@H]2C)cc1 | 0.035 | 0.356 | -0.142 | 0.254 | 0.806 | 0.805 | 1.22 | -1.71 (inactive) | 0.357 | 0.281 | 1.56 | -1.41 (inactive) | -0.398 (inactive) | -0.309 (inactive) | 1.53 | 2.22 (inactive) | 0.0662 | 0.982 | 1.13 | 0.0152 |
| C#CCOc1ccc(C[C@H]2C(=O)O[C@H](Cc3ccccc3)[C@H](/C=C/C3CC3)N2CC#C)cc1 | 0.372 | 0.259 | -0.14 | -0.118 | -0.487 | -0.13 | 0.141 | -4.41 (inactive) | -0.652 | -0.0074 | -0.746 | 1.35 (inactive) | -0.795 (inactive) | 0.519 (inactive) | 0.408 | 2.04 (inactive) | -0.139 | -0.493 | -1.74 | -0.206 |

Source: PubChem BioAssay
